Measurements taken from PubChem BioAssay (EPA / NIEHS).
Results filed as inconclusive are left out. Active and inactive are the calls of the source. Rule for the calls, unless noted: active = hit-call score of the fitted dose curve at least 0.9, where 1 is the maximum; inconclusive = response in the unintended direction; inactive = score below 0.9.

Tests used:
[1] = TOX21_p53_BLA_p2_viability: Viability Assessment in the Tox21 HCT-116 p53 Agonism Beta-lactamase Assay, Phase 2 (AID 2283591);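 note: compound exposure lasted 16 h at 37 °C; actives lower the ATP signal meaning cytotoxicity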
How it was run: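 HCT116 p53-bla cells, 4000/well, dosed after 5 h plating (217-fold dilution of DMSO stocks) and incubated 16 h at 37C. Viability taken as cellular ATP by CellTiter-Glo luminescence after 30 min RT; signal loss marks cytotoxicity.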

[2] = biological target: Cellular tumor antigen p53 (Homo sapiens) (UniProt P04637); test: TOX21_p53_BLA_p2_ratio: Tox21 HCT-116 p53 Agonism Beta-lactamase Assay, Ratio, Phase 2 (AID 2283592)
Chain of Cellular tumor antigen p53 (Homo sapiens) (P04637 whole entry, looked up): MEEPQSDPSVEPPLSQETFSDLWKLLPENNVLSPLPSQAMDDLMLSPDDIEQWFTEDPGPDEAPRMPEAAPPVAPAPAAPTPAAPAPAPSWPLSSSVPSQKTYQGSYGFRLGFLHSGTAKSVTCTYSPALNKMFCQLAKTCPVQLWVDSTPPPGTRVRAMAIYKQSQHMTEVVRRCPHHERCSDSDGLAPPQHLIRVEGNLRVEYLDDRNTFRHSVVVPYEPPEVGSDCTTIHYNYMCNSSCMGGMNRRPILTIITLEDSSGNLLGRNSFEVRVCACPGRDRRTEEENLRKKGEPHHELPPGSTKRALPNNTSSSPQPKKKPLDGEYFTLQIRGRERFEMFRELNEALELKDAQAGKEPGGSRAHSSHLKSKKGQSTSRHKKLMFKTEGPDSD
How it was run: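 In this cell-based reporter format, HCT116 cells were dosed with chemicals delivered from DMSO by 217-fold dilution and incubated 16 h at 37C. Emission at 460 and 530 nm after 2 h CCF4-AM loading provided the ratio, fitted upward versus DMSO.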

[3] = biological target: Cellular tumor antigen p53 (Homo sapiens) (UniProt P04637); test: TOX21_p53_BLA_p3_ratio: Tox21 HCT-116 p53 Agonism Beta-lactamase Assay, Ratio, Phase 3 (AID 2283596)
How it was run: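 HCT116 p53-bla cells (4000/well) given compound in DMSO (217-fold dilution) after 5 h, incubated 16 h at 37C. CCF4-AM substrate 2 h at room temperature; 460/530 nm emission ratio, gain fitted against DMSO.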

[4] = TOX21_p53_BLA_p4_viability: Viability Assessment in the Tox21 HCT-116 p53 Agonism Beta-lactamase Assay, Phase 4 (AID 2283597);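 note: hits lower the luminescence signal meaning cytotoxicity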
How it was run: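 We seeded HCT116 p53 reporter cells at 4000/well and waited 5 h. We then added compounds in DMSO at a 217-fold dilution and incubated for 16 h. Viability was read as CellTiter-Glo luminescence after 30 min at RT.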

[5] = biological target: Cellular tumor antigen p53 (Homo sapiens) (UniProt P04637); test: TOX21_p53_BLA_p5_ratio: Tox21 HCT-116 p53 Agonism Beta-lactamase Assay, Ratio, Phase 5 (AID 2283599)
How it was run: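 HCT-116 p53-bla cells (4000/well) plated 5 h, dosed with compound (217-fold DMSO dilution) for 16 h at 37 C; CCF4-AM substrate 2 h at room temperature. Activity is the 460/530 nm emission ratio (405 nm excitation), fitted in gain-of-signal direction versus DMSO.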

[6] = TOX21_p53_BLA_p5_viability: Viability Assessment in the Tox21 HCT-116 p53 Agonism Beta-lactamase Assay, Phase 5 (AID 2283600)
How it was run: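 Compounds, pinned from DMSO at 217-fold dilution, were left on the cells for 16 h. The viability endpoint was ATP content measured by CellTiter-Glo luminescence, where falling signal reflects cytotoxicity.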

[7] = TOX21_p53_BLA_p3_viability: Viability Assessment in the Tox21 HCT-116 p53 Agonism Beta-lactamase Assay, Phase 3 (AID 2283593);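 note: cells exposed to compound for 16 h before reading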
How it was run: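 HCT116 cells, 4000/well, dosed 5 h after plating by pin transfer (217-fold dilution from DMSO stock) and incubated 16 h at 37C, 5% CO2. Viability read as ATP luminescence with CellTiter-Glo after 30 min at room temperature.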

[8] = biological target: Cellular tumor antigen p53 (Homo sapiens) (UniProt P04637); test: TOX21_p53_BLA_p4_ratio: Tox21 HCT-116 p53 Agonism Beta-lactamase Assay, Ratio, Phase 4 (AID 2283601)
How it was run: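 HCT-116 p53 beta-lactamase reporter cells (4000/well) preincubated 5 h, then compound (217-fold dilution of DMSO stock) for 16 h at 37C. CCF4-AM substrate added 2 h at room temperature; 460/530 nm emission ratio fitted upward versus DMSO.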

PGR (gene 5241) [9] = biological target: PGR (gene 5241) (UniProt P06401); test: TOX21_PR_BLA_Followup_Antagonist_ratio: Tox21 HEK293 Progesterone Receptor (PR) Antagonism Beta-lactamase Follow-Up Assay, Ratio (AID 2283934);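 note: PR-UAS-bla HEK293T cells stimulated with 1 nM R5020 agonist for 16 hr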
Chain of PGR (gene 5241) (P06401 whole entry, looked up): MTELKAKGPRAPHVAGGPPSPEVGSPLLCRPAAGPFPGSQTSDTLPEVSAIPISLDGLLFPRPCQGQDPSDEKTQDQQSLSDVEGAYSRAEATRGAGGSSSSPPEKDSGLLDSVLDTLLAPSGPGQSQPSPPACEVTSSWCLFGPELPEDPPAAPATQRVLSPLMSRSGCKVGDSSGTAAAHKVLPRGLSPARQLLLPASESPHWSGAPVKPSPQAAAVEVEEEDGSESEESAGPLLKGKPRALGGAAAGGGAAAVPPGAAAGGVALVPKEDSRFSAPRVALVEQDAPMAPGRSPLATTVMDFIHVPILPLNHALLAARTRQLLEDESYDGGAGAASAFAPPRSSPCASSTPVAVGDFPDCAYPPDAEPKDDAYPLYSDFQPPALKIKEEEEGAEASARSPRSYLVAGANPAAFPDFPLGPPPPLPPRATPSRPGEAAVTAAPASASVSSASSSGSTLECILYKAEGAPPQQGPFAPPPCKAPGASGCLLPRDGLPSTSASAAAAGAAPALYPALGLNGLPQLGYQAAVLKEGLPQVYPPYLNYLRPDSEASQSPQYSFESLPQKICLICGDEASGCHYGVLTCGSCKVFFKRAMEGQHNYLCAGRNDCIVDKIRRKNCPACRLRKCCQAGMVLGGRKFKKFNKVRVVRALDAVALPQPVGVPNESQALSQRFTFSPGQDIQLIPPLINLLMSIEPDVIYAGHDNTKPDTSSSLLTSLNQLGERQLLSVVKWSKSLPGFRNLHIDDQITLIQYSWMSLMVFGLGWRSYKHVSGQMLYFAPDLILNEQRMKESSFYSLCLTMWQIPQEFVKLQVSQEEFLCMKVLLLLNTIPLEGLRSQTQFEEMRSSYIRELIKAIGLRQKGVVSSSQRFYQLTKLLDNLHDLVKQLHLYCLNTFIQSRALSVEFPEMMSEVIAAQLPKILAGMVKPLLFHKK
How it was run: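 Antagonist mode used 1 nM R5020 (final) as agonist on a beta-lactamase reporter line in HEK293T cells. Activity was taken from the substrate cleavage ratio after 16 hr exposure.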

[10] = TOX21_PR_BLA_Followup_Agonist_viability: Viability Assessment in the Tox21 HEK293 Progesterone Receptor (PR) Agonism Beta-lactamase Follow-Up Assay (AID 2283935);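 note: signal loss means lower viability so actives are cytotoxic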
How it was run: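 Multiplexed viability counter-screen: ATP-coupled luciferase signal measured after 30 min at room temperature, following 16 hr compound treatment of PR-UAS-bla HEK293T cells grown in charcoal-stripped serum.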

[11] = TOX21_PR_BLA_Followup_Antagonist_viability: Viability Assessment in the Tox21 HEK293 Progesterone Receptor (PR) Antagonism Beta-lactamase Follow-Up Assay (AID 2283936);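 note: hits lower the luminescence signal meaning cytotoxicity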
How it was run: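 PR-UAS-bla HEK293T cells (3,000/well, 2% charcoal-stripped FBS) given compound plus R5020 agonist, 16 h at 37C. CellTiter-Glo added after bla read, 30 min at room temperature; luminescence loss indicates cytotoxicity.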

PGR (gene 5241) [12] = biological target: PGR (gene 5241) (UniProt P06401); test: TOX21_PR_LUC_Followup_Agonist: Tox21 HEK293 Progesterone Receptor (PR) Agonism Luciferase Follow-Up Assay (AID 2283937; active = hit-call score of the fitted dose curve at least 0.9, where 1 is the maximum; inactive = score below 0.9)
How it was run: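 Agonist mode: reporter cells carrying PR-A and luciferase are treated 16 h with test compounds at 37C. Luciferase induction is measured by luminescence and fitted upward against DMSO.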

PGR (gene 5241) [13] = biological target: PGR (gene 5241) (UniProt P06401); test: TOX21_PR_LUC_Followup_Antagonist: Tox21 HEK293 Progesterone Receptor (PR) Antagonism Luciferase Follow-Up Assay (AID 2283938);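 note: curve fitted upward as signal gain over DMSO baseline despite antagonist label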
How it was run: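 Luminescence from ONE-Glo reagent, measured after 30 min at room temperature, served as readout. Cells (HEK293 carrying PR-A-luc) had been treated 16 h at 37C with DMSO-dissolved compounds. Activity was fitted against DMSO controls.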

[14] = TOX21_PR_LUC_Followup_Antagonist_viability: Viability Assessment in the Tox21 HEK293 Progesterone Receptor (PR) Antagonism Luciferase Follow-Up Assay (AID 2283940)
How it was run: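 Cellular ATP, measured with luciferase-coupled CellTiter-Glo, served as the viability endpoint after HEK293-PR-A-luc cells were exposed to test compounds for 16 h at 37C.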

[15] = TOX21_PR_LUC_Followup_Agonist_viability: Viability Assessment in the Tox21 HEK293 Progesterone Receptor (PR) Agonism Luciferase Follow-Up Assay (AID 2283941);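 note: loss of signal means cytotoxicity so actives lower viability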
How it was run: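 Luminescent ATP quantitation (CellTiter-Glo) serves as the read-out; a drop flags cytotoxic compounds. Cells are HEK293-PR-A-luc grown in 10% charcoal-stripped FBS, plated 3,000/well, and exposed to compound for 16 h.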

[16] = CCTE_Harrill_HTTr_Apoptosis_MCF7: CCTE's 6-hour Apoptosis Assessment for the High-Throughput Transcriptomics (HTTr) Platform, in MCF-7 cells cultured in DMEM + 10% fetal bovine serum, Harrill Lab (AID 2284011; active = hit-call score of the fitted dose curve at least 0.9, where 1 is the maximum; inactive = score below 0.9)
How it was run: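 Read-out: CellEvent Caspase 3/7 Green signal by high content imaging, gain-of-signal indicating apoptosis. MCF-7 cells, DMEM + 10% FBS, eight-point dilution series, 6 h exposure. Curves fitted bidirectionally relative to DMSO negative control.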

[17] = CCTE_Harrill_HTTr_Viability_MCF7: CCTE's 6-hour Cell Viability Assessment for the High-Throughput Transcriptomics (HTTr) Platform, in MCF-7 cells cultured in DMEM + 10% fetal bovine serum, Harrill Lab (AID 2284010; active = hit-call score of the fitted dose curve at least 0.9, where 1 is the maximum; inactive = score below 0.9)
How it was run: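 Viability measured through PI dye exclusion by high-content imaging at 6 h post-dosing.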

[18] = CCTE_Harrill_HTTr_CellCount_MCF7: CCTE's Cell Proliferation Assessment for the High-Throughput Transcriptomics (HTTr) Platform, Harrill Lab (AID 2284012);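 note: count of Hoechst-stained nuclei per well by high-content imaging in MCF-7 cells; cells exposed to compound for six hours; intended direction is loss of nuclei count meaning fewer cells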
How it was run: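 Nuclei counting (Hoechst, high content imaging) in MCF-7 after a 6 h treatment at eight concentrations. Activity fitted bidirectionally, DMSO as negative control.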

Measured: AC50

CN1CCc2cc(Cl)c(O)cc2[C@H]2c3ccccc3CC[C@@H]21
inactive: [1] | [2] | [3] | [4] | [5] | [6]

O=[N+]([O-])c1ccc2ccc3cccc4ccc1c2c34
active: PGR (gene 5241) [9] 12.2 µM | PGR (gene 5241) [13] 13 µM
not listed: [3] | [4] | [16] | [17] | [18]
inactive: all other assays above

Nc1nc(N)c(N)c(N)n1
inactive: [1] | [2] | [3] | [4]

NCc1cccnc1
inactive: [1] | [2] | [7] | [5] | [6] | [8]

CCBr
inactive: [1] | [2] | [7] | [6] | [8]

II
inactive: [1] | [2] | [7] | [4] | [8] | [16]

C=CC(=O)OC(C)(C)C
inactive: [1] | [2] | [3] | [4] | [5] | [6]

CC(C)(O)C(Cl)(Cl)Cl
inactive: [1] | [2] | [7] | [6]

CC(Cl)CCl (configuration not stated)
inactive: [1] | [2] | [3] | [4] | [5] | [6] | [8]

CC(C)(C)NCC(O)c1ccccc1Cl (configuration not stated)
inactive: [1] | [2] | [7] | [5] | [6] | [8]

CCCSc1cc(OC)c(CCN)cc1OC
active: [2] 26.1 µM | [3] 48 µM | [5] 43.7 µM | [8] 24.4 µM
inactive: [1] | [4] | [6]

Clc1ccc2c(c1)C(c1ccccc1)=NCc1nncn1-2
inactive: [1] | [2] | [3] | [6] | [8]

CCCCCCCCCCCCN=C(N)N
inactive: [1] | [2] | [3] | [4] | [5] | [6] | [8] | [17] | [16] | [18]

C[C@]12C=CC(=O)C=C1CC[C@@H]1[C@@H]2CC[C@]2(C)OC(=O)CC[C@@H]12
inactive: [1] | [2] | [3] | [5] | [6] | [8]

CCCCCCC[CH2][Sn]([Cl])([Cl])[CH2]CCCCCCC
active: [1] 66.6 µM | [2] 67 µM | [3] 21.2 µM | [4] 36.5 µM
inactive: [6] | [8]

O=C1CCCCC1CN1CCCCC1 (configuration not stated)
inactive: [1] | [2] | [3] | [4] | [8]
